In PubChem BioAssay (EPA / NIEHS):
Results filed as inconclusive are left out. Activity calls are given as the source filed them. Rule for the calls, unless noted: active = hit-call score of the fitted dose curve at least 0.9, where 1 is the maximum; inactive = score below 0.9.

How the values were obtained:
[1] = biological target: Paired box protein Pax-6 (Homo sapiens) (UniProt P26367); assay: ATG_Pax6_CIS: Attagene CIS-FACTORIAL HepG2 Assay for human Paired Box 6 (PAX6) (AID 2282956); details: HepG2 CIS-FACTORIAL PAX6 reporter transcription, RNA readout; actives raise or lower the signal
In short: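 Fluorescent RT-PCR products separated by capillary electrophoresis report PAX6-linked promoter mRNA in HepG2 cells 24 h post-dose. Curves fitted bidirectionally, DMSO as negative control.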

[2] = ATG_PXRE_CIS: Attagene CIS-FACTORIAL HepG2 Assay for human Pregnane X Receptor Element (PXRE) (AID 2282957); details: HepG2 Attagene CIS-FACTORIAL PXRE reporter, mRNA; actives raise or lower the signal
In short: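 Endogenous transcription factor activity in HepG2 was gauged through induction of reporter mRNA driven by a cis-regulating promoter element, sampled 24 h post-treatment. Activity was fitted in both directions against DMSO negative control.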

[3] = ATG_PPRE_CIS: Attagene CIS-FACTORIAL HepG2 Assay for human Peroxisome Proliferator-activated Response Element (PPRE) (AID 2282958); details: HepG2 PPRE cis-element reporter, Attagene transcription factor profiling; actives raise or lower the signal
In short: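 Read-out: fluorescent reporter mRNA fragments resolved by capillary electrophoresis after RT-PCR. HepG2 cells carried transiently transfected PPRE-driven cis reporter constructs and were dosed for 24 h; gain or loss of signal fitted relative to DMSO.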

[4] = ATG_Sox_CIS: Attagene CIS-FACTORIAL HepG2 Assay for human SRY-box transcription factor (SOX) (AID 2282960); details: HepG2 Attagene cis-factorial SOX reporter, mRNA; actives raise or lower the signal
In short: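 Read-out: fluorescent RT-PCR products of SOX1-linked reporter transcripts resolved by capillary electrophoresis, fitted bidirectionally against DMSO. Transiently transfected HepG2 cells, 24 h after chemical exposure, endogenous transcription factor activity.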

[5] = ATG_SREBP_CIS: Attagene CIS-FACTORIAL HepG2 Assay for human Sterol Regulatory Element Binding (SREBP) (AID 2282962); details: HepG2 Attagene cis-factorial SREBP reporter, mRNA; actives raise or lower the signal
In short: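 Endogenous factor activity is measured in HepG2 through multiplexed reporter units under cis-element control. Following a 24 h incubation, reporter transcripts are reverse-transcribed, PCR-amplified and sized by capillary electrophoresis; activity is fitted in both directions relative to DMSO.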

[6] = biological target: Signal transducer and activator of transcription 3 (Homo sapiens) (UniProt P40763); assay: ATG_STAT3_CIS: Attagene CIS-FACTORIAL HepG2 Assay for human Signal Transducer and Activator of Transcription 3 (STAT3) (AID 2282963); details: HepG2, Attagene cis-factorial STAT3 reporter transcription; actives raise or lower the signal
In short: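 HepG2, MRTU-transfected, 24 h dosing. RNA → RT → PCR → FAM label → HpaI → CE. Bidirectional fit vs DMSO.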

[7] = ATG_TA_CIS: Attagene CIS-FACTORIAL HepG2 Assay for human TA Basal Promoter (AID 2282964); details: HepG2 Attagene CIS-factorial TA basal promoter reporter; actives raise or lower the signal
In short: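 Cis-factorial format in HepG2: reporters report endogenous factors, not chimeric Gal4 fusions. After 24 h treatment, reporter transcripts were measured by RT-PCR-capillary electrophoresis fluorescence, analysed bidirectionally versus DMSO.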

[8] = ATG_TCF_b_cat_CIS: Attagene CIS-FACTORIAL HepG2 Assay for human T-Cell-Factor with beta-catenin (TCF/b-cat) (AID 2282965); details: HepG2 TCF/beta-catenin cis-reporter transcription, actives raise or lower the signal
In short: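 Using capillary electrophoresis as the read-out, labelled reporter cDNA fragments from transiently transfected HepG2 were sized and quantified. Exposure lasted 24 hours; activity in either direction was referenced to DMSO.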

[9] = ATG_TAL_CIS: Attagene CIS-FACTORIAL HepG2 Assay for human TAL Basal Promoter (AID 2282966); details: HepG2 Attagene cis-factorial TAL promoter reporter; actives raise or lower the signal;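 note: background control endpoint measuring basal TAL promoter reporter mRNA not a specific factor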
In short: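 Endogenous transcription-factor activity is sensed in HepG2 cells through transfected cis-promoter reporter constructs. After 24 h dosing, reporter transcripts are quantified by RT-PCR and capillary electrophoresis. Gain or loss of signal is fitted relative to DMSO.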

[10] = ATG_TGFb_CIS: Attagene CIS-FACTORIAL HepG2 Assay for human Transforming Growth Factor (TGF) (AID 2282967); details: HepG2 Attagene CIS TGFb reporter, mRNA transcription; actives raise or lower the signal
In short: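 Multiplexed cis-reporter HepG2 system, 24 h treatment; mRNA induction read by fluorescence after RT-PCR and CE; DMSO negative control, bidirectional curve fitting.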

[11] = ATG_VDRE_CIS: Attagene CIS-FACTORIAL HepG2 Assay for human Vitamin D Receptor Element (VDRE) (AID 2282968); details: HepG2 VDRE cis-reporter transcription, actives raise or lower the signal
In short: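 Steps: transfect HepG2 with multiple reporter transcription units; dose chemicals 24 h; isolate RNA; RT-PCR; label with 6-FAM primer extension; HpaI digest; capillary electrophoresis. Curves fitted both directions against DMSO.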

[12] = biological target: Nuclear receptor subfamily 1 group I member 3 (Homo sapiens) (UniProt Q14994); assay: ATG_CAR_TRANS: Attagene TRANS-FACTORIAL HepG2 Assay for human Constitutive Androstane Receptor (CAR) (AID 2282969; active = hit-call score of the fitted dose curve at least 0.9, where 1 is the maximum;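 note: activators raise reporter mRNA above DMSO so AC50 marks induction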); details: HepG2 Attagene TRANS-FACTORIAL CAR reporter
In short: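 Steps: transient transfection of HepG2 with multiple GAL4-UAS reporter units; 24 h compound incubation; RNA isolation, RT-PCR, 6-FAM primer extension, HpaI digest; capillary electrophoresis. Gain-of-signal relative to DMSO negative control.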

[13] = biological target: Estrogen receptor (Homo sapiens) (UniProt P03372); assay: ATG_ERa_TRANS: Attagene TRANS-FACTORIAL HepG2 Assay for human Estrogen Receptor alpha (ERa) (AID 2282970; active = hit-call score of the fitted dose curve at least 0.9, where 1 is the maximum); details: HepG2 Attagene TRANS ERa GAL4 reporter, mRNA
In short: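 Transfected HepG2 cells carrying GAL4-UAS-driven reporter units were dosed for 24 hours. Total RNA was reverse-transcribed, reporter sequences PCR-amplified, FAM-labelled, HpaI-digested and resolved by capillary electrophoresis. Increases over DMSO control defined activity.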

[14] = biological target: X-box-binding protein 1 (Homo sapiens) (UniProt P17861); assay: ATG_Xbp1_CIS: Attagene CIS-FACTORIAL HepG2 Assay for human X-box Binding Protein 1 (XBP1) (AID 2282972); details: HepG2 XBP1 cis-element reporter, Attagene multiplex; actives raise or lower the signal
In short: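 Multiplexed cis-reporter readout in transfected HepG2 liver cells. Exposure lasted 24 hours. Activity in either direction was fitted against DMSO as negative control and baseline.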

[15] = biological target: Androgen receptor (Homo sapiens) (UniProt P10275); assay: ATG_AR_TRANS: Attagene TRANS-FACTORIAL HepG2 Assay for human Androgen Receptor (AR) (AID 2282973; active = hit-call score of the fitted dose curve at least 0.9, where 1 is the maximum); details: HepG2 Attagene TRANS-FACTORIAL AR reporter transcription
In short: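 Transfected HepG2, 24 h treatment, chimeric NR-Gal4 driving GAL4-UAS reporters. mRNA induction by RT-PCR/capillary electrophoresis fluorescence; DMSO as negative control and baseline.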

[16] = ATG_M_19_TRANS: Attagene TRANS-FACTORIAL HepG2 Assay for M19 Transcription Factor (Internal Marker) (AID 2282974; active = hit-call score of the fitted dose curve at least 0.9, where 1 is the maximum); details: HepG2 Attagene TRANS-FACTORIAL M19 internal marker reporter
In short: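 24 h chemical exposure of transiently transfected HepG2 (MRTU library). RNA → oligo(dT) RT → PCR → 6-FAM labelling → HpaI cut → CE fluorescence. Positive-direction fit vs DMSO baseline; background internal-marker readout.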

[17] = ATG_Hpa5_TRANS: Attagene TRANS-FACTORIAL HepG2 Assay for human GAL4-Hpa5 Hepatocyte Transcription Factor Basal Promoter (AID 2282975; active = hit-call score of the fitted dose curve at least 0.9, where 1 is the maximum;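 note: hits are increases in reporter mRNA over DMSO baseline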); details: HepG2 Attagene GAL4-Hpa5 transcription reporter
In short: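 Gain-of-signal versus DMSO is fitted for reporter mRNA quantified by RT-PCR and capillary electrophoresis after 24 h exposure. This endpoint is an internal background marker in transiently transfected HepG2 cells carrying GAL4-UAS reporter units.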

[18] = ATG_RORE_CIS: Attagene CIS-FACTORIAL HepG2 Assay for human RAR-related Orphan Receptor Element (RORE) (AID 2282959); details: HepG2 Attagene cis-factorial RORE reporter, mRNA; actives raise or lower the signal
In short: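 Readout: fluorescent reporter mRNA by RT-PCR plus capillary electrophoresis, 24 h after dosing transfected HepG2 cells. Endogenous transcription factor activity on a cis promoter element is measured. Gain or loss of signal fitted against DMSO.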

[19] = biological target: Steroid hormone receptor ERR1 (Homo sapiens) (UniProt P11474); assay: ATG_ERRa_TRANS: Attagene TRANS-FACTORIAL HepG2 Assay for human Estrogen-Related Receptor alpha (ERRa) (AID 2282971; active = hit-call score of the fitted dose curve at least 0.9, where 1 is the maximum); details: HepG2 Attagene TRANS reporter, ERRa transactivation
In short: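 HepG2 cells were transiently transfected with multiple GAL4-UAS reporter units, then dosed with compound for 24 h. Total RNA was reverse-transcribed, reporter cDNA PCR-amplified and fluorescently labelled, and fragments resolved by capillary electrophoresis; induction was compared with DMSO.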

Measured: AC50

Sequence of Nuclear receptor subfamily 1 group I member 3 (Homo sapiens) (Q14994 whole entry, looked up, the tested form may be a part): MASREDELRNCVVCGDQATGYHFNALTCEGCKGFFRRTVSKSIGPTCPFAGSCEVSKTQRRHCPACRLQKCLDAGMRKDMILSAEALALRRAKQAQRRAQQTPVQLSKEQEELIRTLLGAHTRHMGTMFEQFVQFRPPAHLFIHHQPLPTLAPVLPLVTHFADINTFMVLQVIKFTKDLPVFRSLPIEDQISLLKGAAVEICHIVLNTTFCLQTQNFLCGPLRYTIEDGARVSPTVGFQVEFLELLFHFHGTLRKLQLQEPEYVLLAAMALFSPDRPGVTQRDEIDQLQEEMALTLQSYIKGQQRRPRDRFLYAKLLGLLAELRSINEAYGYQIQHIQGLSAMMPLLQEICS
Sequence of Signal transducer and activator of transcription 3 (Homo sapiens) (P40763 whole entry, looked up): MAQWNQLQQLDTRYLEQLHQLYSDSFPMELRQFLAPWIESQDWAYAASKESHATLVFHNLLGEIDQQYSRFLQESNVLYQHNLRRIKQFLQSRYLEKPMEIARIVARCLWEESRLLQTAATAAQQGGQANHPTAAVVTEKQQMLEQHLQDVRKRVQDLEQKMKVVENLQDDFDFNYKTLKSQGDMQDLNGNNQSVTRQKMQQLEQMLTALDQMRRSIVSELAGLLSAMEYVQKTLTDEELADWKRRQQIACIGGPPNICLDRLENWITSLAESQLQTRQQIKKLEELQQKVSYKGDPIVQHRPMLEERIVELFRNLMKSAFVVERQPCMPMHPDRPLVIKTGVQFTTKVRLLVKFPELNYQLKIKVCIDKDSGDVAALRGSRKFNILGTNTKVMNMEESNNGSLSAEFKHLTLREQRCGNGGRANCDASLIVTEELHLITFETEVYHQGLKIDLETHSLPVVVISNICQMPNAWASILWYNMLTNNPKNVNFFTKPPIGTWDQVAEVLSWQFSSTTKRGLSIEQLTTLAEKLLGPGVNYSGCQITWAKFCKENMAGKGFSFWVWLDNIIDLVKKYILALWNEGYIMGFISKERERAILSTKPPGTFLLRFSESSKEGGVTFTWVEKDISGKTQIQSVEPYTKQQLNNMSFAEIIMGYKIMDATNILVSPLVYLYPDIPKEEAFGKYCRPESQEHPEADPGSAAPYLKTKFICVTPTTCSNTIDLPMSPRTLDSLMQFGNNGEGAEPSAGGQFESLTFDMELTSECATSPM
Sequence of X-box-binding protein 1 (Homo sapiens) (P17861 whole entry, looked up): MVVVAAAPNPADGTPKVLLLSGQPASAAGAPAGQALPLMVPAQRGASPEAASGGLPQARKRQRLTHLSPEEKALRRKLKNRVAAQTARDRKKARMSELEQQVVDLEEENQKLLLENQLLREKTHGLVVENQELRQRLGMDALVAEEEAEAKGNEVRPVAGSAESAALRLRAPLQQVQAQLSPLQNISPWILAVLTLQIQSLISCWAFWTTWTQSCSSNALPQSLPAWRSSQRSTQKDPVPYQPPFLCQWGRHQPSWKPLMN
Sequence of Paired box protein Pax-6 (Homo sapiens) (P26367 whole entry, looked up): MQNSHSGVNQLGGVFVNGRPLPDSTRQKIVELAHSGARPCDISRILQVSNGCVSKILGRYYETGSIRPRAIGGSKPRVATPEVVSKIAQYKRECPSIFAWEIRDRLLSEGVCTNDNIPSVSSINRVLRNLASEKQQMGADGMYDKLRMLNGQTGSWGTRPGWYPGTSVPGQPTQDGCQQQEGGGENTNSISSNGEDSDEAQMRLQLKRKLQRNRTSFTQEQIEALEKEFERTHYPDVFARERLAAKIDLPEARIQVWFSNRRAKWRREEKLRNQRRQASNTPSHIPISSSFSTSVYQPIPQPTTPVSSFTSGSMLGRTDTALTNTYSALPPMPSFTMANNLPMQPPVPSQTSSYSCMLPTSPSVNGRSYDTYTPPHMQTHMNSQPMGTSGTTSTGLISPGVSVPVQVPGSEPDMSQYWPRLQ
Sequence of Steroid hormone receptor ERR1 (Homo sapiens) (P11474 whole entry, looked up, the tested form may be a part): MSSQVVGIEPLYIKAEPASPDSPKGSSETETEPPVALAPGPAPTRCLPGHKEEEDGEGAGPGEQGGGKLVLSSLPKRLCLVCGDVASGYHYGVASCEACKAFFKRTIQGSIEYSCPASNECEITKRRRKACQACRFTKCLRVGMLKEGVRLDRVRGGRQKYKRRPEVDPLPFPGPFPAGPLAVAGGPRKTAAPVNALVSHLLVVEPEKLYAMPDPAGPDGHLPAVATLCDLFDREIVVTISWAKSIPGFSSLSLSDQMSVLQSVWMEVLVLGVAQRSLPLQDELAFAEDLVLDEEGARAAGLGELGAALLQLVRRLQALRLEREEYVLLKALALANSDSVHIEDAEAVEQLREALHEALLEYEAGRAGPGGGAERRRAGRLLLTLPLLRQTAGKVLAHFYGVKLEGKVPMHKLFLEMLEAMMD
Sequence of Estrogen receptor (Homo sapiens) (P03372 whole entry, looked up, the tested form may be a part): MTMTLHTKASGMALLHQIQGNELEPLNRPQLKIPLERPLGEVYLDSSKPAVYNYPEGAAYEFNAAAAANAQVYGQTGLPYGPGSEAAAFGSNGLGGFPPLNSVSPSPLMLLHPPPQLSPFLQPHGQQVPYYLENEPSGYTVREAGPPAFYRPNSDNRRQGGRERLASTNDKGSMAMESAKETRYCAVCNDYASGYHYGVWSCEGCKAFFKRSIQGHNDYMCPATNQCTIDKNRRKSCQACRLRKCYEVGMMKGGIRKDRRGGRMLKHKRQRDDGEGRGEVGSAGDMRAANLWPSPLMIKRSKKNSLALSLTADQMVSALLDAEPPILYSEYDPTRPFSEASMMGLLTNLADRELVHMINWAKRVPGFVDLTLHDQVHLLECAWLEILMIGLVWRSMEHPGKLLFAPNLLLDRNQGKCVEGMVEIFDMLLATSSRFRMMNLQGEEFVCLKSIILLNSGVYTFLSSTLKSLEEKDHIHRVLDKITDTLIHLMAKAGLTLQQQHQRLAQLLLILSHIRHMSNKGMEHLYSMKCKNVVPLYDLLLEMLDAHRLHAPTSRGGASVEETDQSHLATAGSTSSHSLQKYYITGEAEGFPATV
Sequence of Androgen receptor (Homo sapiens) (P10275 whole entry, looked up, the tested form may be a part): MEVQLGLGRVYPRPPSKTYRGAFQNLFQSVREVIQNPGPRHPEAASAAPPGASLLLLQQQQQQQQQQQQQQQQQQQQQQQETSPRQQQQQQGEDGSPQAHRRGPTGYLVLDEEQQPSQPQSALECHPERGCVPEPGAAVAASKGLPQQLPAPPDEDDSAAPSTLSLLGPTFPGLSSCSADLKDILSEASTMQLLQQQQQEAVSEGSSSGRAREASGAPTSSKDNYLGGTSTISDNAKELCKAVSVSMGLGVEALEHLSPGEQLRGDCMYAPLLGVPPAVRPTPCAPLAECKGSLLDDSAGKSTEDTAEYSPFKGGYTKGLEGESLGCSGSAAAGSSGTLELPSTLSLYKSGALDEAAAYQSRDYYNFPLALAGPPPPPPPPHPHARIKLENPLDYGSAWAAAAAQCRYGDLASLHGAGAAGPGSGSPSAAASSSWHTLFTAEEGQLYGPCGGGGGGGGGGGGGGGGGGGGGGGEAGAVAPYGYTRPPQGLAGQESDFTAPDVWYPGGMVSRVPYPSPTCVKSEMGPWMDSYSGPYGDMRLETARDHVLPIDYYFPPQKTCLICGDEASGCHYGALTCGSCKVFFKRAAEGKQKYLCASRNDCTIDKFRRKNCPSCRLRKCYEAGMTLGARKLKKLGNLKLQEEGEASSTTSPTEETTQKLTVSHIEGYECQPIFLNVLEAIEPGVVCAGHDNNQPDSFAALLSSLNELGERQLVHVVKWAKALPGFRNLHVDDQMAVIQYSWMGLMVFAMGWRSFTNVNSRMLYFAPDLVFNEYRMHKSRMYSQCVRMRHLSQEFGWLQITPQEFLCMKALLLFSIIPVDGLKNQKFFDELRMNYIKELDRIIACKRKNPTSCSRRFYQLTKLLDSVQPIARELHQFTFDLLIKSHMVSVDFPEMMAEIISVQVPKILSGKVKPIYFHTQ

C#CCN1C(=O)COc2cc(F)c(N3C(=O)C4=C(CCCC4)C3=O)cc21
active: [2] 23.8 µM | [3] 12.5 µM
not listed: [18] | [19]
inactive: all other assays above

O=[N+]([O-])/N=C1\NCCN1Cc1ccc(Cl)nc1
active: [2] 30.6 µM
not listed: [3] | [16]
inactive: all other assays above

CCOCN(C(=O)CCl)c1c(C)cccc1CC
active: [2] 0.468 µM
not listed: [3] | [11] | [15] | [17]
inactive: all other assays above

COP(=O)(OC)OC=C(Cl)Cl
active: [2] 21.8 µM | [3] 22.9 µM | [14] 25.1 µM
not listed: [11] | [12] | [15] | [16] | [17] | [19]
inactive: all other assays above

CC1(c2ccc(Oc3ccccc3)cc2)OC(=O)N(Nc2ccccc2)C1=O (stereo unspecified)
active: [2] 2.24 µM | [3] 1.21 µM
not listed: [11] | [12] | [15] | [17]
inactive: all other assays above

CCOc1nc(NC)nc(NC(=O)NS(=O)(=O)c2ccccc2C(=O)OC)n1
not listed: [11] | [13] | [15]
inactive: all other assays above

O=C(NC(=O)c1c(F)cccc1F)Nc1ccc(OC(F)(F)C(F)OC(F)(F)F)c(Cl)c1 (stereo unspecified)
active: [3] 20.9 µM
not listed: [11] | [12] | [15] | [16] | [17] | [19]
inactive: all other assays above
